One test concerns the target CXorf56. Description: pooled miR-30 sensor sort-seq; sequence = guide strand. The settings on record: shRNA.
TTTCTGAGTATATATGTTCGTT registered a sensor-assay potency score (higher = more potent) of -0.396.
In the case of ATATGAGTCAGCAACTTCCCTA, the sensor-assay potency score (higher = more potent) is -0.79.
TTGGTCATCATCACCTTCTTAG: the sensor-assay potency score (higher = more potent) was -0.419.
In the case of TTCTGAGTATATATGTTCGTTT, the sensor-assay potency score (higher = more potent) is -0.865.
Sequence TACTGCTCCATCCACAATGAAG displayed a sensor-assay potency score (higher = more potent) of -1.81.

A further test concerns the target CYB5D1. The description is as above. The settings on record: shRNA.
As to TACAGAAGTATTGCAGGTGTGT, the sensor-assay potency score (higher = more potent) is 0.111.
The sequence TTGAAGTACAGAAGTATTGCAG showed a sensor-assay potency score (higher = more potent) of 0.794.
With TTAATGATGCGGATGCTCCGGG, the sensor-assay potency score (higher = more potent) is -0.0268.
TAGCGGTGTAGGATTTCCCATA displayed a sensor-assay potency score (higher = more potent) of -1.38.
Consider TGAAGTACAGAAGTATTGCAGG, for which the sensor-assay potency score (higher = more potent) is -0.202.
Regarding TTTGGATCAAACCAGTGGCTGA, the sensor-assay potency score (higher = more potent) was -1.34.
Still for that read-out and setting: the value for TACTGAGATAGTCAAATTCTTC was -1.34.
As for TATTCCTGTGCCAATGACGTTA, the sensor-assay potency score (higher = more potent) was -0.429.
On to TACTTGATCTTCTTGTATCATT, for which the sensor-assay potency score (higher = more potent) is -1.02.
With TACGTCTTGAGTCTACACGAGT, the sensor-assay potency score (higher = more potent) was -1.09.

The target in a further test is CYB5RL. The description is as above. To be noted: shRNA.
For TAGGTGTCCTTAGTGAGCCTGT, the sensor-assay potency score (higher = more potent) turned out to be 0.0964.
Still for that read-out and setting: the figure for TTCCTCAGTGTCGTCGTCCTCT is -0.09.
Take TCTAAGTCATCTACTATCCCTC: the sensor-assay potency score (higher = more potent) came out at 0.024.
In the case of TTAATTAACACTTCAAAGTATC, the sensor-assay potency score (higher = more potent) was -1.17.
TAGAGGTCAAACACACAGGGTG displayed a sensor-assay potency score (higher = more potent) of -0.0487.
Regarding TTTCTCTTGGTAACTCCAGGGA, the sensor-assay potency score (higher = more potent) is -0.389.
TTAACACTTCAAAGTATCCTTC: the sensor-assay potency score (higher = more potent) was found to be 0.251.
TTTATAGAAGAAATCTCCGAAA yielded a sensor-assay potency score (higher = more potent) of -0.391.
Turning to TTTAATTAGGTCCTGGCCCAGG, the sensor-assay potency score (higher = more potent) is -0.401.
TAGCACTTAATTAACACTTCAA displayed a sensor-assay potency score (higher = more potent) of 0.518.
On to TTCTCTTGGTAACTCCAGGGAA, for which the sensor-assay potency score (higher = more potent) was -0.56.
TAGAGCAAACCGGACACGGTAG returned a sensor-assay potency score (higher = more potent) of -0.685.

For another test, the target named is CYBRD1. The description is as above. The settings on record: shRNA.
On to TATATTGTTAACATTGTGGTTC, for which the sensor-assay potency score (higher = more potent) was determined as 0.299.
TTTTCCTTGCTGCTACTTCATT showed a sensor-assay potency score (higher = more potent) of -1.57.
Sequence TATCAGTCCAACCCAGCTGTGC came in with a sensor-assay potency score (higher = more potent) of -0.838.
Sequence TAGAGCTAGTTTTGAAACGTGA registered a sensor-assay potency score (higher = more potent) of 0.234.
Same read-out and setting: the value for TTATTTCAAGAAACCATCCTTT was 0.251.
In turn, TTAACTCTGAATCTGATTTGTC displayed a sensor-assay potency score (higher = more potent) of -0.16.
As for TTAAACTCTAGTGCGCTCCCAT, the sensor-assay potency score (higher = more potent) is -0.237.
With TTCATCAGGAGCTTGCTGCATT, the sensor-assay potency score (higher = more potent) is 0.213.
For the sequence TACTTCATTGTTTAACTCTGAA, the sensor-assay potency score (higher = more potent) is -0.114.
TTTAACTCTGAATCTGATTTGT showed a sensor-assay potency score (higher = more potent) of -0.198.
TTTATATTAATCACATCCTTTC: the sensor-assay potency score (higher = more potent) is -0.692.

For the origin of these results see the OligoGym collection.
Also: reference of the scale not given here.
